Measurements as given in the supplement of paper PMC4466140.

B1: unnamed (peptide)
chain: RPKRRAPPPVPKKPS

These binders were tested against AgAbp1 (assay: SPOT peptide array binding signal intensity (averaged, normalized) (arbitrary units (background-subtracted, floor 0; scale differs between SH3 domains)); higher = stronger binding of the SH3 domain to the peptide).
Procedure, shortened: (§1)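 SH3 domains from four yeast species were expressed as GST fusions in E. coli BL21(DE3) and purified on glutathione Sepharose. Each was incubated at 10 μg/ml overnight at 4°C in TBS-based blocking buffer on cellulose membranes bearing synthetic 15-mer peptides, in which serines replaced cysteines. Bound protein was detected with anti-GST antibody, an HRP anti-mouse secondary and luminol, then imaged and quantified with Genespotter. The binding signal is the normalized, background-subtracted spot intensity averaged over replicates, in arbitrary units that are not the same from one domain to another.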
For B1, the “SPOT peptide array binding signal intensity” value was 5860.

Each binder was assayed against AgBbc1 in the same assay as above.
Procedure, shortened: as §1
B1 was tested, and the “SPOT peptide array binding signal intensity” value was 1090.

What follows are binders tested against AgBem1-D1 in the same assay as above.
Procedure, shortened: as §1
With B1 the “SPOT peptide array binding signal intensity” value was 166.

Each binder was assayed against AgBzz1-D1 in the same assay as above.
Procedure, shortened: as §1
B1 was tested, and the “SPOT peptide array binding signal intensity” value was 3720.

The binders below were run against AgBzz1-D2 in the same assay as above.
Procedure, shortened: as §1
In the case of B1, the “SPOT peptide array binding signal intensity” value is reported as 825.

The binders below were run against AgCyk3 in the same assay as above.
Procedure, shortened: as §1
For B1, the “SPOT peptide array binding signal intensity” value was 1.

What follows are binders tested against AgFus1 in the same assay as above.
Procedure, shortened: as §1
With B1 the “SPOT peptide array binding signal intensity” value was 63.5.

The binders below were run against AgHof1 in the same assay as above.
Procedure, shortened: as §1
With B1 the “SPOT peptide array binding signal intensity” value was 380.

The binders below were run against AgHse1 in the same assay as above.
Procedure, shortened: as §1
For B1, the “SPOT peptide array binding signal intensity” value was 294.

What follows are binders tested against AgLsb1 in the same assay as above.
Procedure, shortened: as §1
B1 was tested, and the “SPOT peptide array binding signal intensity” value was 1120.

The binders below were run against AgLsb4 in the same assay as above.
Procedure, shortened: as §1
With B1 the “SPOT peptide array binding signal intensity” value was 313.

What follows are binders tested against AgMyo5 in the same assay as above.
Procedure, shortened: as §1
For B1, the “SPOT peptide array binding signal intensity” value was 124.

What follows are binders tested against AgNbp2 in the same assay as above.
Procedure, shortened: as §1
B1 was tested, and the “SPOT peptide array binding signal intensity” value was 4930.

These binders were tested against AgRvs167 in the same assay as above.
Procedure, shortened: as §1
For B1, the “SPOT peptide array binding signal intensity” value was 191.

These binders were tested against AgSho1 in the same assay as above.
Procedure, shortened: as §1
In the case of B1, the “SPOT peptide array binding signal intensity” value is reported as 650.

Each binder was assayed against AgSla1-D1-D2 in the same assay as above.
Procedure, shortened: as §1
For B1, the “SPOT peptide array binding signal intensity” value was 274.

Each binder was assayed against AgSla1-D3 in the same assay as above.
Procedure, shortened: as §1
For B1, the “SPOT peptide array binding signal intensity” value was 577.

Each binder was assayed against CaAbp1-D1 in the same assay as above.
Procedure, shortened: as §1
With B1 the “SPOT peptide array binding signal intensity” value was 2320.

These binders were tested against CaAbp1-D2 in the same assay as above.
Procedure, shortened: as §1
With B1 the “SPOT peptide array binding signal intensity” value was 4720.

What follows are binders tested against CaBbc1 in the same assay as above.
Procedure, shortened: as §1
In the case of B1, the “SPOT peptide array binding signal intensity” value is reported as 1840.

The binders below were run against CaBem1-D1 in the same assay as above.
Procedure, shortened: as §1
B1 was tested, and the “SPOT peptide array binding signal intensity” value was 78.5.

The binders below were run against CaBzz1-D1 in the same assay as above.
Procedure, shortened: as §1
For B1, the “SPOT peptide array binding signal intensity” value was 7010.

The binders below were run against CaBzz1-D2 in the same assay as above.
Procedure, shortened: as §1
For B1, the “SPOT peptide array binding signal intensity” value was 4680.

What follows are binders tested against CaCyk3 in the same assay as above.
Procedure, shortened: as §1
With B1 the “SPOT peptide array binding signal intensity” value was 55.

The binders below were run against CaFus1 in the same assay as above.
Procedure, shortened: as §1
With B1 the “SPOT peptide array binding signal intensity” value was 350.

What follows are binders tested against CaHof1 in the same assay as above.
Procedure, shortened: as §1
B1 was tested, and the “SPOT peptide array binding signal intensity” value was 0.5.

The binders below were run against CaHse1 in the same assay as above.
Procedure, shortened: as §1
With B1 the “SPOT peptide array binding signal intensity” value was 666.

The binders below were run against CaLsb1 in the same assay as above.
Procedure, shortened: as §1
With B1 the “SPOT peptide array binding signal intensity” value was ≤ 0.

The binders below were run against CaLsb4 in the same assay as above.
Procedure, shortened: as §1
B1 was tested, and the “SPOT peptide array binding signal intensity” value was 2700.

Each binder was assayed against CaMyo5 in the same assay as above.
Procedure, shortened: as §1
With B1 the “SPOT peptide array binding signal intensity” value was 2.5.
